# CF NFkB inh – inhibitors of PAF-induced NF-kB signaling, primary screen, cell-based, GFP fluorescence, uHTS; AID 588850, 2011; actives 0.86% (n = 360,000); KKLEB NF-kB-GFP reporter, GFP fluorescence overnight; inhibition, % at 5 µM;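 active means at least 50% inhibition at 5 µM, scaled per plate between neutral and stimulator controls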;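 further: PAF is a Pseudomonas aeruginosa culture filtrate used as stimulus; plate controls were PAF-stimulated DMSO wells for no effect and unstimulated DMSO wells for full effect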
# Shn3 3UTR inh – reduction of Shn3 3'UTR firefly luciferase signal, primary screen, Schnurri-3 inhibitor project, cell-based, Clone20 osteoblasts, set 2 | Clone20 osteoblast Shn3 3'UTR firefly luciferase, 24 h | inhibition, % at 12.5 µM | actives 0.52% (n = 360,000);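 active means mean inhibition of at least 75% with every replicate also reaching 75%; inconclusive means mean inhibition at least 75% but some replicate below; inactive means mean inhibition below 75%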;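 further: 0% = median of neutral control wells and 100% = pilot-screen positive control compound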
# MITF TRPM1 inh – inhibitors of MITF-dependent TRPM1 promoter reporter, primary screen, cell-based, SK-MEL-5, single point, luciferase | inhibition, % at 12.5 µM | SK-MEL-5 TRPM1 promoter luciferase, 24 h | actives 0.83% (n = 330,000) | AID 488899, 2010;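 active means mean inhibition across replicates of 60% or more, whatever share of single replicates reaches that level; inconclusive means some that reach 60%, reason not given; inactive means mean inhibition across replicates below 60%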
# HIF-2a inh – HIF-2a reporter inhibitors, primary screen, luminescence, 786-0 RCC cells; inhibition, % at 18.8 µM; 786-0 RCC cells HIF-2a reporter, luciferase luminescence, overnight; actives 0.72% (n = 360,000); AID 624352, 2012;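 active means inhibition of the luminescence signal of 40% or more relative to plate controls, in a single-dose primary screen at 18.75 µM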
# KKLEB tox – cytotoxicity in KKLEB CF airway cells, primary screen, cytotoxicity control for CF NF-kB inhibitor project, cell-based, uHTS, fluorescence assay plates | actives 0.36% (n = 360,000) | KKLEB CF airway cells viability, ATPlite luminescence, overnight; stronger effect = lower value; cells stimulated with P. aeruginosa culture filtrate | activity change (cytotoxicity), % at 5 µM;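 active means corrected activity change at or below -50% at 5 µM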
# Peg3 promoter – Peg3 promoter-driven luciferase inhibitors, primary screen, cell-based, HeLa, luciferase luminescence. AID 588405, 2011. actives 1.7% (n = 360,000). HeLa PEG-Prom luciferase reporter, overnight. inhibition, % at 20 µM;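 active means inhibition of at least 50% at 20 µM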
# Starred values were filed as active, the others as inactive; ? = inconclusive; / = no result given. Hits are enriched below; roughly 2.8% of the tested compounds scored in any of these assays.
SMILES,CF NFkB inh,Shn3 3UTR inh,MITF TRPM1 inh,HIF-2a inh,KKLEB tox,Peg3 promoter
COc1ccc(COC(=O)c2cc([N+](=O)[O-])ccc2N2CCOCC2)cc1F,55*,31,66*,29,-23,-5
Cn1nc([N+](=O)[O-])nc1S(C)(=O)=O,70*,11,72*,-4,6,49
O=C(CCN1C(=O)/C(=C\c2ccccc2)SC1=S)N1CCCCC1,33,-36,-6,45*,0,94*
CN(C)CC1CCC/C(=C\c2ccc(OC(=O)/C=C/c3ccc(Cl)c(Cl)c3)cc2)C1=O (configuration not stated),-26,7,2,8,13,95*
CCC(CC)C(=O)OCC(=O)C1(O)CCC2C3CCC4=CC(=O)CCC4(C)C3C(O)CC21C (configuration not stated),64*,-4,-3,6,14,-9
CCOC(=O)CSC1=NC(=O)/C(=C/c2ccc(OC)cc2)S1,34,9,82*,74*,-29,102*
CCOC(=O)C1CCN(c2cc3c(cc2NC(=O)c2ccccc2)n(C)c(=O)n3C)CC1,12,-9,0,9,-13,44
C=CCn1c(SCC(=O)NCC(c2ccccc2)N(C)C)nnc1C1CCCCC1 (configuration not stated),15,4,7,8,-18,13
COc1cccc(NC(=O)COc2nc3ccccc3nc2C)c1,-15,18,-5,12,3,4
O=C(NC(c1ccc(Cl)cc1)c1c(O)ccc2ccccc12)c1ccccc1 (configuration not stated),64*,3,19,20,-62*,58*
COc1ccc(CNC(=O)c2cncc(Br)c2)cc1,-6,-7,-22,-42,0,-14
Cc1ccc(C(=O)CC(=O)c2ccccc2C)c(O)c1,-14,21,11,-87,9,-56
Cc1ncc(CO)c(CO)c1OCC(O)CN1CCN(c2ccc(F)cc2)CC1 (configuration not stated),3,7,/,3,-7,6
N#Cc1ccc(C(=O)Nc2nc3ccccc3[nH]2)cc1,14,-72,-50,-187,1,-279
CC(Oc1cc2oc(=O)cc(-c3ccccc3)c2cc1Cl)C(=O)NCC1CCC(C(=O)O)CC1 (configuration not stated),12,28,-4,3,4,4
Cc1cccc(/C=C2/Sc3ccc(C(=O)NCCCN4CCOCC4)cc3NC2=O)c1,16,-10,-7,13,-5,65*
Cc1cccc(NC(=S)N/N=C/c2ccc(Cl)c([N+](=O)[O-])c2)c1,-5,9,10,-4,-2,62*
Cc1ccc(NC(=S)N(Cc2ccc(Br)cc2)Cc2ccc(C(=O)O)cc2)cc1C,-2,4,-1,-14,9,6
NS(=O)(=O)c1ccc(Oc2ccc(S(N)(=O)=O)cc2)cc1,-13,-16,9,11,2,8
COc1cccc(CNC(=O)c2ccc(NC(=O)C3=CSCCO3)cc2)c1,7,-34,-62,-134,9,-146
Cc1cccnc1C(NC(=O)C1CCN(CCCc2ccccc2)CC1)c1ccc(Cl)cc1 (configuration not stated),31,-17,/,7,-27,13
O=C(CN1CC(=O)Oc2ccccc21)OCC(=O)c1cccc(Br)c1,-9,3,25,-4,-3,13
COc1ccc2[nH]c3c(c2c1)CCN1C(=O)C(CC(=O)NC/C=C(\C)CCC=C(C)C)C[C@H](C(=O)N2CCOCC2)[C@@]31CCC1CCCC1 (some centres not stated),-16,36,25,0,8,59*
N/C(=N\OC(=O)c1cccc2ccccc12)c1ccccn1,-7,-56,-26,-208,-17,83*
O=C(c1ccc(Cl)cc1)C(CN1CCCC1)c1ccccc1 (configuration not stated),69*,-1,77*,37,-60*,76*
SMILES,CF NFkB inh,Shn3 3UTR inh,MITF TRPM1 inh,HIF-2a inh,KKLEB tox,Peg3 promoter
COc1ccccc1N(C(C)=O)C1=C(Cl)C(=O)c2ccccc2C1=O,51*,77,/,88*,-44,100*
O=C(/C=C/c1ccccc1)NC(NC(=S)Nc1cccc(O)c1)C(Cl)(Cl)Cl (configuration not stated),21,12,10,16,-3,24
COCCCn1c(C(=O)Nc2ccc3c(c2)OCO3)cc2c(=O)n3cccc(C)c3nc21,28,-12,/,-14,-17,60*
Cn1c(=S)oc2ccccc21,-17,2,3,16,12,6
CC(C)C(=O)NC(c1ccc(Cl)cc1Cl)c1ccc2cccnc2c1O (configuration not stated),-60,87*,27,-116,3,28
CCCNC(=O)NS(=O)(=O)c1ccc(Cl)cc1,-6,-11,-2,8,8,-2
CC1=CC(C)(C)N2C(=O)C(=O)c3cc(OC(=O)c4ccco4)cc1c32,64*,17,-2,22,-15,0
C=CCNc1nc(N)c(C(=C(C#N)C#N)c2ccc(Br)cc2)s1,7,28,22,3,-12,56*
CCOC(=O)CC1COCCN1Cc1cn[nH]c1-c1cc(OC)c(OC)c(OC)c1 (configuration not stated),7,-6,15,1,-4,8
CC(/C=C/c1cccc([N+](=O)[O-])c1)=N/NC(=O)c1cccnc1,-9,76,7,-3,4,-9
N#C/C(=C\c1ccccc1[N+](=O)[O-])c1nc(C2CC2)cs1,0,-24,-6,-150,0,-123
CN(C)S(=O)(=O)c1cccc(COC(=O)Cc2c(F)cccc2Cl)c1,13,17,-5,-10,-14,8
Cc1[nH]c2ccc(C(=O)NCCN3CCOCC3)cc2c1C,7,5,11,-7,-3,-4
Cc1ccc(C2=NOC(=O)/C2=C\C=C\c2ccccc2)cc1,92*,95*,96*,24,-61*,106*
O=C1c2ccccc2C(=O)N1CCN1CCOCC1,23,1,12,8,1,-1
COc1cc(CN2C(=O)C(C)ON=C2c2ccccc2F)cc(OC)c1 (configuration not stated),-14,-25,/,17,14,3
CCOc1ccc(-c2cc(CCCC(=O)N3CCN(c4ccc(OC)cc4)CC3)no2)cc1,22,37,11,50*,8,7
COc1cc2ccnc(C=O)c2cc1OC,86*,6,/,6,-26,28
COc1cccc(-c2nc(NC(C)C)c3ccccc3n2)c1O,6,11,11,14,-7,37

# Screening data deposited in PubChem BioAssay by several laboratories.
